# Experimental data taken from PubChem BioAssay (Tox21).
# Results filed as inconclusive are left out. A call without a number means that no potency is given here. The source made the active and inactive calls. Calls come from the whole dose curve; as a rule, active = well fitted cell-killing curve with a large enough effect in the repeat runs; inconclusive = weak or mixed curves; inactive = flat fitted curve, though single readings scatter.
# Assay: qHTS RealTime-Glo MT Cell Viability Assay in HepG2 cells - 8 hour (AID 1224873); note: nearly all actives have a fitted effect of over 55% in size
# Details: RealTime-Glo luminescence; series mostly up to 76.8 µM
# Text: National Center for Advancing Translational Sciences [NCATS]
# NIH Chemical Genomics Center [NCGC]
# U.S. Environmental Protection Agency [EPA]
# National Institutes of Environmental Health Sciences [NIEHS]
# National Toxicology Program [NTP]
# U.S. Food and Drug Administration [FDA]
# Measure of cell viability is critical in the cell-base assay. Analysis of cell viability is necessary for the characterization of cell responses to cytotoxic drugs and environmental stress. A RealTime-Glo MT Cell Viability Assay to monitor cell viability in real time of continues cell culture during 40 hours of compound treatment was used to screen Tox21 10K library compounds in HepG2 cells. The RealTime-Glo MT Cell Viability Assay is a nonlytic, homogeneous, bioluminescent method to measure cell viability in real time using a simple, plate-based method. The assay involves adding NanoLuc luciferase and a cell-permeant prosubstrate to cells in culture. Viable cells reduce the proprietary prosubstrate to generate a substrate for NanoLuc luciferase. This substrate diffuses from cells into the surrounding culture medium, where it is rapidly used by the NanoLuc Enzyme to produce a luminescent signal. The signal correlates with the number of viable cells, making the assay well suited for cytotoxicity studies.
# Tox21 Assay Protocol Summary:
# The mixture of HepG2 cell suspension and reagents were dispensed at 600cells/6 ul/well in 1536-well tissue culture treated black solid bottom plates using a Multidrop dispenser. After the assay plates were incubated at a 37 C/5% CO2 incubator for 5 hours, 23 nL of compounds dissolved in DMSO, positive and negative controls was transferred to the assay plate by a pintool work station. The plates were incubated at 37 C for 40 hours. The luminescence intensity were measured at 0h, 8h, 16h, 24h, 32h and 40h time points using ViewLux plate reader during compound treatment.
row,SMILES,Potency
1,C/C=C/C(=O)O,inactive
2,O=C(/C=C/C=C/c1ccc2c(c1)OCO2)N1CCCCC1,inactive
3,O=C1c2cccc(O)c2C(=O)c2c(O)cccc21,inactive
4,CN(C)CCN(Cc1cccs1)c1ccccn1,inactive
5,C[C@]12CC[C@H]3[C@@H](CCC4=CC(=O)CC[C@@]43C)[C@@H]1CC[C@@H]2C(=O)CO,inactive
6,Cc1ccc(C)c(O)c1C,inactive
7,C=CC(C)(CCC=C(C)C)OC(C)=O (stereo not given),inactive
8,CN(C)C(=N)N=C(N)N,inactive
9,c1ccc2cc(Nc3ccc(Nc4ccc5ccccc5c4)cc3)ccc2c1,inactive
10,CCC(C)c1ccccc1O (stereo not given),inactive
11,COC(=O)c1ccccc1,inactive
12,Cc1cccc(C(=O)O)c1,inactive
13,CC(CCC(=O)O)(c1ccc(O)cc1)c1ccc(O)cc1,inactive
14,c1ccc2c(c1)Oc1ccccc1S2,inactive
15,NNc1ccc(C(=O)O)cc1,inactive
16,C[C@]12CCC(=O)C=C1CC[C@@H]1[C@@H]2C(=O)C[C@@]2(C)[C@H]1CC[C@]2(O)C(=O)CO,inactive
17,CC(=O)c1ccccn1,inactive
18,Cc1ccc(C(=O)c2cc(O)c(O)c([N+](=O)[O-])c2)cc1,inactive
19,CCOC(=O)C(C#N)=C(c1ccccc1)c1ccccc1,inactive
20,CCCCNS(=O)(=O)c1ccccc1,inactive

row,SMILES,Potency
1,CCCCC(CC)COP(=O)(OCC(CC)CCCC)OCC(CC)CCCC (stereo not given),inactive
2,CC(C)=CCCC(C)CCO (stereo not given),inactive
3,O=[N+]([O-])c1ccc2c(c1)Cc1ccccc1-2,inactive
4,Cn1cnc([N+](=O)[O-])c1Sc1ncnc2nc[nH]c12,inactive
5,COc1ccccc1/C=C/C=O,inactive
6,O=C1OC2(c3cc(Br)c(O)c(Br)c3Oc3c2cc(Br)c(O)c3Br)c2c(Cl)c(Cl)c(Cl)c(Cl)c21,inactive
7,CC1=CC2C3CC(C=C3C)C2C1 (stereo not given),inactive
8,COC(=O)CCC(=O)OC,inactive
9,CCCCC/C=C/C=C/C=O,inactive
10,OCCO,inactive
11,COc1cccc2c1C(=O)c1c(O)c3c(c(O)c1C2=O)C[C@@](O)(C(=O)CO)C[C@@H]3O[C@H]1C[C@H](N)[C@H](O)[C@H](C)O1,inactive
12,COc1c(Cl)c(Cl)c(Cl)c(Cl)c1Cl,inactive
13,c1ccc(Nc2ccccc2)cc1,inactive
14,C#C[C@]1(O)CC[C@H]2[C@@H]3CCc4cc(OC)ccc4[C@H]3CC[C@@]21C,inactive
15,O=C(OCc1ccccc1)c1ccccc1O,inactive
16,O=C(Nc1ccc(Cl)cc1)Nc1ccc(Cl)c(Cl)c1,inactive
17,CC(C)Oc1ccc2c(=O)c(-c3ccccc3)coc2c1,inactive
18,COc1ccc(OC)c(C(O)CNC(=O)CN)c1 (stereo not given),inactive
19,Cc1cccc([N+](=O)[O-])c1C,inactive
20,O=C(Nc1ccc([N+](=O)[O-])cc1Cl)c1cc(Cl)ccc1O,inactive
